Assay outcomes as filed in PubChem BioAssay.
MITF TRPM1 HTS: activators of MITF-driven TRPM1 promoter activity in SK-MEL-5 cells; AID 588334; 300,000 tested, 0.75% active; SK-MEL-5 TRPM1-promoter luciferase, 24 h; % of positive control, neutral wells = 0; activation, % at 12.5 µM;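 active = mean activation of at least 80% with every replicate also reaching 80%; inconclusive = mean reaches 80% but some replicate falls short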
MITF TRPM1 inh: inhibitors of MITF-driven TRPM1 promoter in melanoma cells | 330,000 tested, 0.83% active | SK-MEL-5 TRPM1 promoter luciferase, 24 h | inhibition, % at 12.5 µM;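 active = mean inhibition across replicates of 60% or more, whatever share of single replicates reaches that level; inconclusive = some that reach 60%, reason not given; inactive = mean inhibition across replicates below 60%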
TWEAK-Fn14 inh: blocks TWEAK-Fn14 interaction in a reporter cell assay | 360,000 tested, 2% active | inhibition, % at 10 µM | AID 1159606 | TWEAK-stimulated Fn14 reporter cells, luciferase luminescence, 8 h; in the data active = inhibition above about 50%
LGR2 inh: blocks bursicon-induced cAMP signaling via Drosophila LGR2 | HEK293 LGR2, CRE-luciferase, bursicon-stimulated, 4 h | inhibition, % at 9.99 µM | 380,000 tested, 0.35% active | AID 720647;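 active = drop in luminescence signal, shown as inhibition above about 50% in the replicate tests, limit read from the data, passing the limit was not always enough; inconclusive = probably only some replicates passing the limit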;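 also: agonist challenge used bursicon conditioned medium at about half maximal strength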
TROY signal inh: blocks TROY-dependent signaling in reporter cells | Q293 LMP1-TROYcd NF-kB luciferase reporter, 4 h | inhibition, % at 10 µM | 360,000 tested, 0.98% active;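 active = compounds whose plate-normalised and pattern-corrected inhibition of the luciferase reporter signal at the single screening dose is 50% or more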
LMP1 NFkB inh: reduces LMP1-driven NF-kappaB luciferase signal | LMP1-induced NF-kappaB luciferase reporter cells, luminescence | inhibition, % at 12.5 µM | 350,000 tested, 0.69% active | AID 504558; in the data active = inhibition above about 41%; inconclusive = no clear call, values can overlap the other calls
Of the large screens only hits and unclear results are named; the others gave an inactive call. Only some compounds are listed: those with a hit (about 3% of all), similar ones and a draw of the others.

COc1ccc2cc(C(C)=O)c(=O)oc2c1	none
Cc1nc(C)c(C(=O)Nc2ncc([N+](=O)[O-])s2)o1	TWEAK-Fn14 inh 85, LMP1 NFkB inh 49
O=C(Cc1cccs1)N/N=C/C(Br)=C/c1ccccc1	MITF TRPM1 HTS 107.1 (no result: LGR2 inh)
CC(/C=N/NC(=O)c1sc(N)nc1C)=C\c1ccccc1	MITF TRPM1 HTS 120.0
COc1ccc(S(=O)(=O)Nc2ccc3c(c2)C(=O)N([C@@H](C)CO)C[C@H](C)[C@@H](CN(C)S(=O)(=O)c2c(C)noc2C)OCCCC[C@H](C)O3)cc1	none (no result: MITF TRPM1 HTS, MITF TRPM1 inh, TWEAK-Fn14 inh, TROY signal inh, LMP1 NFkB inh)
Cc1ccc(-c2nc3ccccc3[nH]2)cc1NC(=O)c1ccc2c(c1)OCO2	none
O=C(NCc1ccccc1Cl)c1cc2ccccc2oc1=O	none (no result: MITF TRPM1 HTS)
CC(C)NC(=O)N(C)C[C@@H]1Oc2ccc(NS(=O)(=O)c3ccc(Cl)cc3)cc2CC(=O)N([C@@H](C)CO)C[C@H]1C	none (no result: MITF TRPM1 HTS, MITF TRPM1 inh, TWEAK-Fn14 inh, TROY signal inh, LMP1 NFkB inh)
O=C(Nc1cccc(Cl)c1)Nc1csc([N+](=O)[O-])c1	TWEAK-Fn14 inh 71.5 (no result: MITF TRPM1 HTS)
O=c1cc(N2CCCCC2)[nH]c(=O)n1C1CCCCC1	none (no result: MITF TRPM1 HTS, MITF TRPM1 inh)
COC(=O)c1ccc(NC(=O)C2CC3CCC2C3)cc1 (stereo unspecified)	MITF TRPM1 HTS 98.3
O=C(NC1CCCCCC1)c1cc2ccccc2oc1=O	TWEAK-Fn14 inh 54 (no result: MITF TRPM1 HTS)
Clc1ccc(-c2csc3ncnc(N4CCc5ccccc5C4)c23)cc1	TWEAK-Fn14 inh 78.4, TROY signal inh 55.3
O=[N+]([O-])c1ccc(N2CCCC2)nc1N1CCCC1	none (no result: MITF TRPM1 HTS)
COc1ccc(-c2noc(CCCCC(=O)N3CCN(c4cc(C)ccc4C)CC3)n2)cc1	TWEAK-Fn14 inh 64.1
COc1ccc(NC(=O)c2cc([N+](=O)[O-])ccc2O)cc1	MITF TRPM1 inh 84, TWEAK-Fn14 inh 104, LGR2 inh 96, TROY signal inh 87, LMP1 NFkB inh 75
Cn1c(CC(=O)Nc2ccc(Cl)c(Cl)c2)nnc1SCC(=O)N1CCN(c2ccccc2)CC1	TWEAK-Fn14 inh 50.5
COc1cc(SC#N)ccc1N=Cc1c(C)[nH]n(-c2ccc(C)c(C)c2)c1=O	MITF TRPM1 inh 88 (no result: LGR2 inh)
C[C@@H]1CN([C@@H](C)CO)C(=O)c2cc(C#Cc3ccccc3)cnc2O[C@@H]1CN(C)C(=O)C1CC1	none (no result: MITF TRPM1 HTS, MITF TRPM1 inh, TWEAK-Fn14 inh, TROY signal inh, LMP1 NFkB inh)
Cc1cc(C)n(-c2nnc(NC34CC5CC(CC(C5)C3)C4)nn2)n1	MITF TRPM1 HTS 138
O=C1CC(c2ccc(O)cc2)Oc2ccccc21 (stereo unspecified)	MITF TRPM1 HTS 83
O=C1c2ccccc2NC(c2cccc(O)c2)N1O (stereo unspecified)	TROY signal inh 83
CO[C@@H]1CN(C)C(=O)c2cc(NC(=O)Nc3ccc(Cl)cc3)ccc2OC[C@H](C)N(C(=O)Nc2c(C)noc2C)C[C@@H]1C	none (no result: MITF TRPM1 HTS, MITF TRPM1 inh, TWEAK-Fn14 inh, TROY signal inh, LMP1 NFkB inh)
COCCCOc1cc(NCc2ccccc2)c2ncn(C(C)C)c2c1	none
O=C1OC(c2ccc(Br)cc2)=N/C1=C\N1CCCCC1	MITF TRPM1 HTS 123.9 (no result: LGR2 inh)
C[C@@H]1CN([C@H](C)CO)C(=O)c2cc(NS(=O)(=O)c3ccc(F)cc3)ccc2O[C@H]1CN(C)Cc1ccc(C(=O)O)cc1	none (no result: MITF TRPM1 HTS, MITF TRPM1 inh, TWEAK-Fn14 inh, TROY signal inh, LMP1 NFkB inh)
Cc1c(C#N)c(NC(=O)CCl)n(Cc2ccc(F)cc2)c1C	MITF TRPM1 inh 66
Cc1cc(Cl)cc2sc(NC(=O)c3ccco3)nc12	MITF TRPM1 HTS 88.2 (no result: LGR2 inh)
Cc1ccc(C(=O)N/C(=C/c2ccc(Cl)cc2)C(=O)NCC2CCCO2)cc1 (stereo unspecified)	TWEAK-Fn14 inh 76.7
CN(C)C(=O)C[C@@H]1C=C[C@@H](NC(=O)NC2CCCCC2)[C@H](CO)O1	none (no result: MITF TRPM1 HTS, MITF TRPM1 inh, TWEAK-Fn14 inh, TROY signal inh, LMP1 NFkB inh)
CN(C)CCCNC(=O)/C(=C\c1ccc(-c2ccc(Br)cc2)o1)NC(=O)c1ccccc1	MITF TRPM1 inh 95.8 (no result: LGR2 inh)
CCN(CC)Cc1c(O)ccc2c1O/C(=C\C=C\c1ccccc1)C2=O	MITF TRPM1 inh 81, TWEAK-Fn14 inh 63
CC(=O)Nc1ccc(S(=O)(=O)NNc2ccc([N+](=O)[O-])cc2)cc1	none (no result: MITF TRPM1 HTS)
CC1COCC(C)N1C1=C(Cl)C(=O)c2ccccc2C1=O (stereo unspecified)	MITF TRPM1 inh 96
COc1ccc(C#Cc2ccc([C@@H]3[C@H](CO)N4C(=O)CN(C(=O)c5ccc(F)cc5)C[C@@H]34)cc2)cc1	none (no result: MITF TRPM1 HTS, MITF TRPM1 inh, TWEAK-Fn14 inh, TROY signal inh, LMP1 NFkB inh)
O=C(NCC[C@@H]1CC[C@H](NC(=O)C2CC2)[C@H](CO)O1)c1cc(Cl)cc(Cl)c1	none (no result: MITF TRPM1 HTS, MITF TRPM1 inh, TWEAK-Fn14 inh, TROY signal inh, LMP1 NFkB inh)
Cc1ccccc1-c1ccc([C@H]2[C@H]3CN(C(=O)Cc4ccccn4)CC(=O)N3[C@H]2CO)cc1	none (no result: MITF TRPM1 HTS, MITF TRPM1 inh, TWEAK-Fn14 inh, TROY signal inh, LMP1 NFkB inh)
O=C1OC(c2ccccc2)=C/C1=C/N1CCCCC1	MITF TRPM1 HTS 104.6
COCCN1Cc2cccc(C(=O)N3CCN(c4cc(C)ccc4C)CC3)c2C1=O	LMP1 NFkB inh 78
COc1coc(C(O)CN)cc1=O (stereo unspecified)	none
Cc1ccccc1-c1nnc(SCC(=O)Nc2ccc3c(c2)OCCO3)n1N	none (no result: MITF TRPM1 HTS)
Cc1ccc(-c2nc3ccccc3nc2-c2ccccc2)cc1	TWEAK-Fn14 inh 96
O=C(NNc1ccccc1[N+](=O)[O-])Nc1ccccc1	none (no result: LGR2 inh)
CCCCC(=O)NC(c1ccccc1)c1ccc2cccnc2c1O (stereo unspecified)	MITF TRPM1 inh 65, LMP1 NFkB inh 48
COc1cc(/C=C/C(=O)c2ccc(F)cc2)cc(OC)c1OC	TWEAK-Fn14 inh 84 (no result: LGR2 inh)
Cc1ccccc1Sc1ncnc2onc(C)c12	none (no result: MITF TRPM1 HTS)
